This note sets out measurements from PubChem BioAssay AID463173 (ICCB-Longwood Screening Facility, Harvard Medical School, 2010).

Among all 52,000 compounds or so, about 1,700 (3.3%) were called active. Cut-off read from the data, not from the text of the source: active = survival mostly below about 52% (no sharp cut-off); inactive = mostly above about 56%. The sample as a whole holds a higher share of actives than the screen did.

The test system of the experiment is Wild type. Nature of the experiment: S. aureus survival, RN4220 and DeltatarO strains – OD600, teichoic acid synthesis inhibitors, primary screen (AID 463173). To be noted: S. aureus RN4220 wild type/DeltatarO growth, OD600, 18 h, hits give low values, screened at 18.75 µg/mL (by protocol).
In the case of `COc1ccc(-c2cc(C)no2)cc1S(=O)(=O)N1CCc2ccccc21`, the survival is 76% (inactive).

As to `Cc1ccc(NC(=O)CN2CCCN(Cc3ccccc3Cl)S2(=O)=O)c(C)c1`, the survival is -1% (active).

As for `Cc1ccc(C(=O)Nc2ccc3c(c2)N(C)C(=O)c2ccccc2S3)cc1F`, the survival is 72% (inactive).

Regarding `CN(C)c1ccc(C(CNS(=O)(=O)c2ccc(F)cc2)N2CCOCC2)cc1` (stereo unspecified), the survival is 83% (inactive).

For `C#CCSc1nc2sc3c(c2c(=O)n1Cc1ccccc1)CCCC3`, the survival is 44% (inactive).

`Cc1cccc(-n2cnc3cc(C(=O)NCc4ccccc4Cl)ccc32)c1`: the survival was 68% (inactive).

For the compound `Cc1ccc(CNC(=O)CCC(=O)N2CC3CCCN3c3ccccc32)cc1` (stereo unspecified), the survival is 82% (inactive).

`CN(C(=O)CSc1nc2ccc(NC(=O)c3ccccc3)cc2s1)c1ccccc1`: the survival was 77% (inactive).

For `CCc1ccc(Cn2c(CNS(=O)(=O)c3ccc([N+](=O)[O-])cc3)nc3cccnc32)cc1`, the survival is 0% (active).

Regarding `CCCN1CCN(CCCNC(=O)c2ccc3c(c2)sc2nc(-c4ccc(C)cc4)cn23)CC1`, the survival was 20% (inactive).

For the compound `CCCn1c(NCc2ccccc2C)nc2ccccc21`, the survival was 95% (inactive).

For `CCn1c(C(=O)Nc2ccccc2C(=O)OC)cc2sc(Cl)cc21`, the survival is 43% (inactive).

Regarding `Cc1nn2c(-c3ccccc3)cc(-c3ccccc3)nc2c1-c1ccc(Cl)cc1`, the survival is 86% (inactive).

For `Oc1c(C(c2ccccc2)N2CCCC2)sc2nc(-c3ccco3)nn12` (stereo unspecified), the survival was -3% (active).

Take `O=C(NC1CCCC1)C(c1ccccc1)N(Cc1ccccc1F)C(=O)c1ccco1` (stereo unspecified): the survival was 118% (inactive).

As for `COc1ccccc1CNC(=O)Cn1c(=O)nc(-c2ccccc2)c2ccccc21`, the survival is 67% (inactive).

As for `Cc1nn(CC(=O)NCc2cccc(F)c2)c(=O)c2c(C)n(-c3ccc(Cl)cc3)nc12`, the survival is 75% (inactive).

For the compound `CCNC(=O)C1CCN(c2nc3ccccc3nc2C(F)(F)F)CC1`, the survival is 148% (inactive).

Regarding `Cc1ccc(-n2nc(C(=O)Nc3ccc(C)c(F)c3)c(=O)n(C)c2=O)cc1`, the survival was 68% (inactive).

As to `CCOC(=O)c1c(NC(=O)c2ccc(OC)cc2)sc2c1CCCCC2`, the survival was 7% (active).

`CCn1c(C(=O)N2CCC(C(=O)N3CCN(c4ccc(OC)cc4)CC3)CC2)cc2sccc21`: the survival is 62% (inactive).

Turning to `Cc1ccc(-c2cc(C(F)(F)F)n3nc(C(=O)Nc4sc5c(c4C#N)CCC(C)C5)cc3n2)cc1` (stereo unspecified), the survival is 70% (inactive).

With `Cc1ccc(C)c(NC(=O)N2CCC(CN3CCOCC3)CC2)c1`, the survival was 135% (inactive).

As for `O=S(=O)(Nc1nc2n(n1)C(c1ccc(F)cc1)C=C(c1ccccc1)N2)c1ccc(Cl)cc1` (stereo unspecified), the survival is 14% (active).

As for `O=C(c1cc2nc(-c3ccccc3)cc(-c3ccccc3)n2n1)N1CCCC1`, the survival was 100% (inactive).

Turning to `Cc1cccc(-c2nc(N3CCN(c4ccc(F)cc4)CC3)c3ccccc3n2)c1`, the survival is 64% (inactive).

Take `O=C(Nc1ccc2nc(SCC(=O)N3CCOCC3)sc2c1)c1ccc(F)cc1`: the survival was 92% (inactive).

For the compound `O=C(CC1(O)C(=O)N(CCc2ccccc2)c2ccc(Br)cc21)c1ccc(F)cc1` (stereo unspecified), the survival is 4% (active).

On to `Cc1ccc(C)c(NC(=O)Cn2cnc3nc4c(cc3c2=O)CCCC4)c1`, for which the survival is 72% (inactive).

With `COc1ccc(CC(=O)N(Cc2nc(-c3ccc(C)cc3)no2)C(C)C)cc1`, the survival is 33% (inactive).

Consider `Cc1cccc(N(CC(=O)NC(C)c2ccccc2)S(=O)(=O)c2ccccc2)c1C` (stereo unspecified), for which the survival is 79% (inactive).

Consider `CCC(=O)N1CCc2cc(S(=O)(=O)CCC(=O)N3CCN(c4cccc(C)c4)C(C)C3)ccc21` (stereo unspecified), for which the survival was 83% (inactive).

On to `O=C1CCSc2ccc(S(=O)(=O)Nc3ccc(Cl)c(C(F)(F)F)c3)cc2N1`, for which the survival is 81% (inactive).

Turning to `CC(C)(C)NC(=O)c1oc2ccccc2c1NC(=O)c1ccc(F)cc1`, the survival was 73% (inactive).

For the compound `COc1ccc(-c2nnc(SCC(=O)NCCC(C)C)nc2-c2ccc(OC)c(OC)c2)cc1OC`, the survival is 71% (inactive).

In the case of `CCCc1cnc2c(c1SCC(=O)NCc1ccc(C)cc1)c(=O)n(C)c(=O)n2C`, the survival is -6% (active).

With `CCOc1ccc(NC(=O)N(Cc2c[nH]c3ccccc23)C2CCCCCC2)cc1`, the survival was 83% (inactive).

As for `CCc1nc(SCC(=O)O)c(C#N)cc1C`, the survival is 96% (inactive).

With `COc1ccc(Nc2nc(N)nc(CSc3nc4ccccc4s3)n2)cc1`, the survival is 35% (inactive).

For `Cc1cc(C)c(NC(=O)Cn2nnc(-c3nc(-c4ccncc4)no3)c2N)c(C)c1`, the survival is 71% (inactive).

For the compound `CCN(Cc1ccccc1)c1nc2c(S(=O)(=O)c3ccccc3)nnn2c2ccc(Cl)cc12`, the survival is 88% (inactive).

As for `COc1ccc2c(Sc3ccccc3)c(C(=O)NCc3ccc(OC(C)C)cc3)[nH]c2c1`, the survival is 125% (inactive).

`O=S(=O)(Nc1cccc(-c2ccc(N3CCCCCC3)nn2)c1)c1ccccc1`: the survival is 1% (active).

As for `COc1cccc(N2CCN(S(=O)(=O)c3ccc(-c4ccno4)cc3OC)CC2)c1`, the survival was 57% (inactive).

As to `O=S(=O)(Nc1nc2n(n1)C(c1ccc(F)cc1)C=C(c1ccc(Cl)cc1)N2)c1ccccc1` (stereo unspecified), the survival is 57% (inactive).

For `COc1ccc(N2CCN(c3nc4ccc(C)cc4n4nnnc34)CC2)cc1`, the survival is -6% (active).

In the case of `COc1ccc(C2c3c(-c4c(C)cc(C)cc4O)n[nH]c3C(=O)N2Cc2ccco2)cc1` (stereo unspecified), the survival was 15% (inactive).

Consider `CC(=O)N1c2c(cc(Br)cc2S(=O)(=O)N2CCN(c3cc(C)ccc3C)CC2)CC1C` (stereo unspecified), for which the survival is 72% (inactive).

Regarding `Cc1cccc(-c2nc(CSCC(=O)N3CCN(c4cccc(C)c4C)CC3)c(C)o2)c1`, the survival was 0% (active).

As for `CC(=O)c1ccc(N2CCN(c3ccc(NC(=O)c4ccc(F)cc4)cc3C(=O)O)CC2)cc1`, the survival is 14% (active).

As for `CCCN(CCC)CC(O)Cn1cc(/C=C/C(=O)c2ccc(OCC)cc2)c2ccccc21` (stereo unspecified), the survival is 23% (active).

As to `Cc1cc(C)cc(Nc2cc(C(=O)NCc3ccccc3)c3ccccc3n2)c1`, the survival is 139% (inactive).

Turning to `Cc1ccccc1-c1nc(NC(=O)CSc2ncnc3sc4c(c23)CCCC4)ns1`, the survival was 88% (inactive).

For `Oc1ccccc1-c1nc(/C=C/c2ccc(F)cc2)nn1-c1ccccc1`, the survival is 34% (inactive).

With `Cc1ccc(NC(=O)C(Cc2ccccc2)n2cccc2)c(C)c1` (stereo unspecified), the survival is 81% (inactive).

Take `Cc1c(C(=O)Nc2ccccc2Br)oc2ccc(S(=O)(=O)N3CCCCCC3)cc12`: the survival is 83% (inactive).
